# Source: PubChem BioAssay AID540254 (Southern Research Specialized Biocontainment Screening …, 2011)
# Hit rate of the full screen: of about 1,800 compounds, fewer than 10 were called active. No rule for the calls is given here. Not all results are given here. Results with a measured potency or affinity are listed apart.
# Assay: antiviral activity against H1N1 influenza, dose response, cell-based, strain KY180 (AID 540254)
# Settings: H1N1 KY180 influenza antiviral cell-based screen; series mostly up to 40 µM; inhibition: at the top concentration
row,Compound,inhibition
1,O=C(Nc1nc(-c2ccccn2)cs1)C1COc2ccccc2O1 (stereo unspecified),-1.68% (inactive)
2,CC(=O)N/N=C(\C)c1cccc(NC(=O)c2cccs2)c1,0% (inactive)
3,O=C(Nc1nc2c(s1)CCCC2)C1COc2ccccc2O1 (stereo unspecified),-1.12% (inactive)
4,Cn1c(=O)c2[nH]c(NN=Cc3ccc(Br)cc3)nc2n(C)c1=O,-1.47% (inactive)
5,COc1ccc(C(=O)NC(=S)NNC(=O)c2cnccn2)cc1OC,0.25% (inactive)
6,COC(=O)c1ccccc1NC1=C/C(=N\S(=O)(=O)c2ccc(C(=O)O)cc2)c2ccccc2C1=O,-2.51% (inactive)
7,CCNC(=S)NNC(=O)c1ccccn1,1.27% (inactive)
8,O=c1c2ccccc2ncn1Cc1ccco1,0.5% (inactive)
9,Oc1c(CN2CCCCC2)ccc2cccnc12,-2.01% (inactive)
10,COCc1cc(C)nc(SCC(=O)Nc2ccc3c(c2)n(C)c(=O)n3C)c1C#N,-0.56% (inactive)
11,Nc1ccccc1C(=O)NCc1ccc(Cl)cc1,-1.27% (inactive)
12,Nc1nc(SCc2ccc([N+](=O)[O-])cc2)nc2nc3c(cc12)CCCC3,1.97% (inactive)
13,CCN(CC)CCNc1nc2cc(OC)c(OC)cc2c2nc(-c3ccccc3)nn12,-5.15% (inactive)
14,Cc1cc(N(C)N)nc(NC(=O)NS(=O)(=O)c2ccccc2Cl)n1,-0.5% (inactive)
15,Cn1cc(S(=O)(=O)Nc2ccc(Br)cc2F)c(=O)n(C)c1=O,1.97% (inactive)
16,O=C(NCC1CCCO1)C(=O)N/N=C/c1cc(Cl)ccc1O (stereo unspecified),1.27% (inactive)
17,O=C(NCCCN1CCOCC1)C(=O)N/N=C/c1ccccc1O,0% (inactive)
18,Cc1ccc(OCCn2c(C3CC(=O)N(Cc4ccccc4)C3)nc3ccccc32)cc1 (stereo unspecified),-2.51% (inactive)
19,CCOC(=O)c1cnc(-n2[nH]c(C)c(Cc3ccccc3)c2=O)[nH]c1=O,0.56% (inactive)
20,Cc1ccc(C(c2nnnn2Cc2cccs2)N2CCN(Cc3ccc4c(c3)OCO4)CC2)cc1 (stereo unspecified),-2.95% (inactive)
21,COc1cc(/C=C2\SC(c3ccccc3)=NC2=O)cc(Cl)c1O,0.56% (inactive)
22,COC(=O)C1CCN(C(=O)Cc2ccc(C)cc2)CC1,0.5% (inactive)
23,COc1ccc(Cc2nnc(N/N=C/c3ccc(O)cc3)[nH]c2=O)cc1OC,-1.51% (inactive)

row,Compound,inhibition
1,CC1CC(=O)N(C)c2ccc([N+](=O)[O-])cc2N1 (stereo unspecified),1.12% (inactive)
2,O=C(c1cc2ccccc2o1)N1CCCCCC1,2.01% (inactive)
3,COc1cc(OC)cc(C(=O)NC(=S)NNC(=O)c2cnccn2)c1,-1.68% (inactive)
4,CC1CCCC(C)N1c1nnc(NC(=O)Cn2c(=O)oc3ccccc32)s1 (stereo unspecified),-1.97% (inactive)
5,Fc1ccc(-[n+]2nc(Nc3ccccc3)sc2-c2c(Cl)cccc2Cl)cc1,-2.01% (inactive)
6,CC1NC(=O)NC1CCCCCC(=O)Nc1ccc(F)cc1 (stereo unspecified),1.57% (inactive)
7,CCc1nnc(SCC(=O)N2CCc3ccccc32)n1CC,2.46% (inactive)
8,O=C(CNCc1ccccn1)Nc1cc(S(=O)(=O)N2CCCCC2)ccc1Cl,0% (inactive)
9,Cc1nc2sccn2c(=O)c1S(=O)(=O)N1CCN(c2ccc(F)cc2)CC1,4.25% (inactive)
10,O=C1NC(c2ccccn2)Nc2sc3c(c21)CCC3 (stereo unspecified),-1.47% (inactive)
11,COc1cccc(/C=N/NC(=O)CCCC(=O)NC2CCCCC2)c1,1.47% (inactive)
12,CCOC(=O)Cn1c(=O)oc2cc(S(=O)(=O)NCc3ccccn3)ccc21,-0.67% (inactive)
13,COc1cccc(C2c3c(oc4ccc(Cl)cc4c3=O)C(=O)N2c2cc(C)on2)c1OC (stereo unspecified),-1.57% (inactive)
14,CC(/C=N/NC(=O)c1ccc(Cn2cc([N+](=O)[O-])cn2)o1)=C\c1ccccc1,1.97% (inactive)
15,CCOc1ccc(C(=O)NCCn2cc(SCC(=O)Nc3cc(C)on3)c3ccccc32)cc1,0.56% (inactive)
16,O=C(N/N=C/c1ccc([N+](=O)[O-])cc1)c1ccccc1OCc1ccccc1,-1.01% (inactive)
17,CC(=O)Cc1nsc(NC(=O)c2ccc(-c3cc(C(F)(F)F)ccc3Cl)o2)n1,-0.56% (inactive)
18,CCCCC(=O)NC(c1ccc(N(C)C)cc1)c1ccc2cccnc2c1O (stereo unspecified),0% (inactive)
19,CC(C)COC(=O)c1ccc2c(c1O)C(=O)c1ccccc1C2=O,-1.12% (inactive)
20,CCOC(=O)CCSCC(=O)Nc1nnc(C)s1,1.27% (inactive)
21,O=C(CSc1ccccc1)Nc1nnc(/C=C/c2ccccc2)s1,0.25% (inactive)
22,COc1ccc(C(CNC(=O)CN2C(=O)NC3(CCCC3)C2=O)N(C)C)cc1 (stereo unspecified),4.02% (inactive)
23,COc1ccc(C(=O)COC(=O)CN2CC(=O)Oc3ccccc32)cc1Br,-1.97% (inactive)
